85 molecules from PubChem BioAssay AID687016 (The Scripps Research Institute Molecular Screening Center, 2013) can be followed below.

Where “and” joins values, the source holds several entries; their conditions need not be identical. Identical values can stand only once. Out of some 370,000 compounds screened, about 2,800 (0.76%) were called active. No stated cut-off is given here; in the data, active means inhibition above about 21%; inactive means the rest. What follows is part of a selection rich in actives, with near analogues and random picks from the rest. The source holds several records for some structures; these can differ, active in one and inactive in another.

Chain of E3 ubiquitin-protein ligase UHRF1 (Homo sapiens) (Q96T88 whole entry, looked up, the tested form may be a part): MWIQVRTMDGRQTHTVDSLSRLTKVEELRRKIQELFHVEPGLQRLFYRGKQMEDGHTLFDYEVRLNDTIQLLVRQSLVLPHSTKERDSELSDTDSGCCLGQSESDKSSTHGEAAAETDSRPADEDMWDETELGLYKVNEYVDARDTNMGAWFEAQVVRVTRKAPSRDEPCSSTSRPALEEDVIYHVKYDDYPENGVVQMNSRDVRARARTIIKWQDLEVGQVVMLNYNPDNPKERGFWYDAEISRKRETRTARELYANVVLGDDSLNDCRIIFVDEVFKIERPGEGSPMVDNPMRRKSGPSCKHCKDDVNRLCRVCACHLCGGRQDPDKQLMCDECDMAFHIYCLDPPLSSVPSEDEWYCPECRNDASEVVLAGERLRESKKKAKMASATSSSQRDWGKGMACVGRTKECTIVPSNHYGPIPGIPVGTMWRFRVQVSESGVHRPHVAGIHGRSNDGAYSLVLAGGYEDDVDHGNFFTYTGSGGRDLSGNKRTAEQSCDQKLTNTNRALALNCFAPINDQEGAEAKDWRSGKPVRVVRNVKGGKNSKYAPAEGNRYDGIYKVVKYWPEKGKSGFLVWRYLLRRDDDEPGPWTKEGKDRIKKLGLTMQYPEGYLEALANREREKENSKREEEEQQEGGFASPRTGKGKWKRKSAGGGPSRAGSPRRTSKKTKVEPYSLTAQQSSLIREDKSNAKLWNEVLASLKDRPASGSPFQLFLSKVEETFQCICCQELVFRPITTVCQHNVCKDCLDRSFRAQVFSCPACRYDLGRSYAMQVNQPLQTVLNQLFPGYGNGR

The assay addresses E3 ubiquitin-protein ligase UHRF1 (Homo sapiens) (UniProt Q96T88). In words: blockers of UHRF1 binding to methyl-oligo – biochemical, TR-FRET, human UHRF1, single concentration, counter-screen for MBD2 inhibitor project, primary screen (AID 687016).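 Further: UHRF1 SRA domain binding a hemimethylated CpG hairpin DNA probe; 0% = median of test compound wells and 100% = reference inhibitor.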 Particulars: UHRF1 binding to methylated oligo, at 4.4 µM, stronger effect = higher value.
In the case of `O=C1CCC2(CCC(c3ccc(Cl)cc3)CC2)N1CCO` (stereo not given), the inhibition is -1.17% (inactive). For `CN(C)[C@@H]1C(=O)C(C(N)=O)=C(O)[C@@]2(O)C(=O)C3=C(O)c4c(O)ccc(Cl)c4[C@@H](O)[C@H]3C[C@@H]12`, the inhibition was 35.1% (active). Under `O=C(NCCCc1ccccc1)C(=O)c1c[nH]c2ccccc12` stands -1.59% (inactive); under `CC(C)Oc1ccc(C2NC(=O)NC2=O)cc1` (stereo not given), 25% (active). Regarding `C[C@H]1CN([C@@H](C)CO)S(=O)(=O)c2ccc(Br)cc2O[C@H]1CN(C)C(=O)c1cnccn1`, the inhibition was -0.94% (inactive). For `COCCCN1C(=O)C(CC(=O)NCc2cccs2)CC(C(=O)N2CCOCC2)=C1C` (stereo not given), the inhibition was 0.04% (inactive). For the molecule `C=CCOc1ccc(/C=C/C(=O)OC(C)C(=O)Nc2ccc(NC(C)=O)cc2)cc1` (stereo not given), the inhibition is 0.2% (inactive). Take `COC(=O)[C@]12C[C@H](CC(=O)NCc3cccc4ccccc34)C(=O)N(CCc3ccc(OC)c(OC)c3)C1=C[C@H](C1CCCC1)O[C@@H]2C`: the inhibition was 0% (inactive). Turning to `COc1cccc(CSc2nnc(-c3cccnc3)n2Cc2ccccc2)c1`, the inhibition is -0.03% (inactive). With `CC(=O)C1=C(C)NC(=O)NC1c1ccc2c(c1)OCO2` (stereo not given), the inhibition was 0.08% (inactive). With `C=C1C(C(C)C)N(C)C2=NC(c3ccccc3)CC(=O)N12` (stereo not given), the inhibition is -0.97% (inactive).

With `CCOc1cc2[nH]c(=S)n(CCCN3CCCC3=O)c(=O)c2cc1OCC`, the inhibition is -0.84% (inactive). In the case of `CCCCn1c(N)c(N(CC(C)C)C(=O)c2cnc(C)cn2)c(=O)[nH]c1=O`, the inhibition was -0.01% (inactive).

Consider `CN(CCO)c1cccc2c1S(=O)(=O)N(Cc1cn(Cc3ccc(C(F)(F)F)cc3)nn1)Cc1ccccc1O2`, for which the inhibition was 1.05% (inactive). Under `O=C(N/N=C/c1ccco1)c1ccc(C(=O)N/N=C/c2ccco2)o1` stands 38.3% (active); under `Cc1nc2ccc(C(=O)N3CCN(C(=O)C(C)(C)C)CC3)cc2n1C1CCCC1`, 0.45% (inactive). Regarding `COC(=O)Cc1csc(/N=C/c2c(O)n(-c3cccc(C(F)(F)F)c3)c(=O)c3ccccc23)n1`, the inhibition was 20.8% (active). Turning to `CCS(=O)(=O)Nc1cc(C(=O)OC)ccc1C(=O)OC`, the inhibition is -4.74% (inactive).

Turning to `COC(=O)Cc1c(O)ccn(Cc2cccc(C(F)(F)F)c2)c1=O`, the inhibition was -0.17% (inactive). As for `CCCn1c(NC(=O)C23CC4CC(CC(O)(C4)C2)C3)nc2ccccc21`, the inhibition is 21% (active). In the case of `COC(=O)[C@]12C[C@H](CC(=O)NCCC(C)C)C(=O)N(CCc3ccc(OC)c(OC)c3)C1=C[C@H](C(C)(C)C)O[C@@H]2C`, the inhibition is 34.2% (active). For `Cc1ccc(-n2c(SCC(=O)Nc3ccc(S(=O)(=O)Nc4nccs4)cc3)nnc2-c2cccnc2)cc1`, the inhibition is 3.04% (inactive). The figure for `COc1cc(C(=O)OC2CCOC2=O)c([N+](=O)[O-])cc1OC` (stereo not given) is 22.8% (active); for `CC1(C)C(=O)Nc2ccccc2N1C(=O)COC(=O)Cn1cnc2ccccc2c1=O` it is 1.64% (inactive).

As for `CC(=O)c1ccc(OCC(=O)N(C)C2CCS(=O)(=O)C2)cc1` (stereo not given), the inhibition was 1.81% (inactive).

Consider `Cc1ccc(NC(=O)Cn2sc3ccccc3c2=O)cc1`, for which the inhibition was -0.79% (inactive). Take `CN1[C@H](Cc2ccccc2)COc2cccc(N3CCSCC3)c2S1(=O)=O`: the inhibition is 6.46% (inactive). For the molecule `O=C(CN1CCCCC1)Nc1ccccc1Cl`, the inhibition is 45.6% (active). Consider `Cc1cccc(Cn2c(N3CCN(c4ccccc4)CC3)nc3c2c(=O)n(C)c(=O)n3C)c1`, for which the inhibition was 23.8% (active). Under `CCOc1ccc(N(CC(=O)Nc2c(C)n(C)n(-c3ccccc3)c2=O)S(=O)(=O)c2ccc(Cl)s2)cc1` stands -0.95% (inactive); under `COc1ccc(-n2c(SCC(=O)Nc3ccc4c(c3)OCCO4)nnc2-c2ccc(Cl)cc2)cc1`, 2.21% (inactive). `C=CC1=C(C(=O)O)N2C(=O)[C@@H](NC(=O)/C(=N/OCC(=O)O)c3csc(N)n3)[C@H]2SC1`: the inhibition is 93.7% (active).

With `CC(=O)N1CCCN(C2=Nc3ccccc3Sc3ccccc32)CC1`, the inhibition is 11.8% (inactive). Turning to `O=C(CNC(=O)c1ccccc1F)OCC(=O)c1c[nH]c2ccccc12`, the inhibition was -1.49% (inactive). The figure for `COC(=O)C1CN(Cc2ccc(F)cc2)CCS(=O)(=O)N1Cc1ccc(Cl)cc1` (stereo not given) is 2.67% (inactive); for `COc1ccc(CCNC(=O)CSc2nc3c([nH]2)c(=O)n(C)c(=O)n3C)cc1` it is -0.65% (inactive).

In the case of `CCC(C)C(=O)Nc1cc([N+](=O)[O-])ccc1Cl` (stereo not given), the inhibition is -0.24% (inactive). `Cc1ccc(NC(=O)C2CCCN(S(=O)(=O)c3c(C)noc3C)C2)c(C)c1` (stereo not given): the inhibition was -1.46% (inactive). The figure for `COc1ccc2oc(C(=O)NCc3ccco3)c(C)c2c1` is -0.64% (inactive); for `Cc1c(CC(=O)N2CCN(C(=O)C3COc4ccccc4O3)CC2)c(=O)oc2c(O)c(O)ccc12` (stereo not given) it is 28.8% (active). Under `C=CCOC/C=C/C#CCN(CC=C)Cc1ccc(OC)cc1OC` stands -1.02% (inactive); under `CC(C)N(C(=O)Cn1cc(S(=O)(=O)CC(=O)N2CCOCC2)c2ccccc21)C(C)C`, 0.05% (inactive). Turning to `COc1ccc(S(=O)(=O)n2cnc3ccccc32)c(C)c1`, the inhibition is 1.22% (inactive). Under `O=C(CSc1nc2c(c(=O)[nH]1)CCCC2)N1CCCCC1` stands 4.3% (inactive). Consider `CC(C)CNS(=O)(=O)CC1NCCc2ccccc21` (stereo not given), for which the inhibition was 1.66% (inactive).

As to `CCOc1ccc(NC(=O)COc2ccc(S(=O)(=O)N3CCCC3)cc2)cc1`, the inhibition is 1.66% (inactive).

Consider `CCOc1ccc(Oc2c(Cl)cnn(-c3ccc(C)cc3)c2=O)cc1`, for which the inhibition was 0.41% (inactive). As for `COc1ccc(-n2c(SCC(=O)Nc3ccc(C)c(Cl)c3)nc3ccccc3c2=O)cc1`, the inhibition is 0.63% (inactive). In the case of `Cc1cc(C)nc(NC(=S)N2CCN(c3ccc(C(F)(F)F)cn3)CC2)c1`, the inhibition was -0.11% (inactive). For the molecule `CCCCn1c(N)c(N(CC(C)C)C(=O)C2CSC3(C)CCC(=O)N23)c(=O)[nH]c1=O` (stereo not given), the inhibition is 28.1% (active). As for `Cc1c(C=O)n(C)n(-c2ccccc2)c1=O`, the inhibition was 25.1% (active). `COc1ccc2[nH]c3c(C)c4cc[n+](C)cc4c(C)c3c2c1`: the inhibition was 92.9% (active).

On to `Cc1ccc(NC(=O)c2cc(C)nn2-c2ccccc2)c(C)c1`, for which the inhibition is -1.23% (inactive).

On to `O=C1CC(c2ccc3c(c2)OCO3)N=C2N(CC3CC3)C/C(=C/c3ccccc3)N12` (stereo not given), for which the inhibition was -0.7% (inactive).

With `C[C@@H]1Cn2cnc(C(=O)Nc3ccc(CNC(=O)OC(C)(C)C)cc3)c2C(=O)N1`, the inhibition was 2.17% (inactive).

For the molecule `COc1c(C)cc(C(=O)C2CCCN(S(=O)(=O)c3c(C)noc3C)C2)cc1C` (stereo not given), the inhibition is 20.7% (active). In the case of `COC1=C[C@H](C(=O)NCCNC(C)=O)[C@H](C)[C@@H](c2ccccc2)CC1=O`, the inhibition was -3.81% (inactive). With `COc1ccc(N2CCN(CCNS(=O)(=O)c3ccc([N+](=O)[O-])cc3)CC2)cc1`, the inhibition is -0.84% (inactive). The figure for `C=CCN1C(=O)[C@@H](CC(=O)N2CCN(C(=O)c3ccco3)CC2)[C@]2(C(=O)OC)CCCCC=C12` is 1.46% (inactive); for `CCOc1cc2[nH]c(=S)n(CCN3CCCCC3C)c(=O)c2cc1OCC` (stereo not given) it is 66% (active). Turning to `CCn1c(=O)n2n(c1=O)[C@@]1(C=C3CCCC[C@H]32)N=C(NC(=O)c2ccccc2)N(Cc2ccccc2)[C@H]1Cc1ccccc1`, the inhibition was 1.35% (inactive). Take `O=S1(=O)c2ccc(Br)cc2OC[C@H](Cc2ccccc2)N1Cc1cn(Cc2ccccc2)nn1`: the inhibition was 1.7% (inactive). On to `CCOC(=O)N1CCN(C(=O)C[C@@H]2C(=O)N(CCc3ccc(Cl)cc3)C3=CCCC[C@]32C(=O)OCC)CC1`, for which the inhibition was -0.31% (inactive). On to `CCN(C(=O)[C@@H](C1CC1)[C@@H](O)c1ccc2ccccc2c1)c1ccccc1`, for which the inhibition is -2.68% (inactive). Regarding `CC(CN1CCOCC1)c1ccccc1` (stereo not given), the inhibition is 55.2% (active). `CCOC(=O)C1(Cc2ccccc2)CCN(Cc2cn(C(C)=O)c3ccccc23)CC1`: the inhibition was -2.91% (inactive). As to `COC(=O)[C@H](C(C)C)N(CCc1cn(Cc2ccccc2)nn1)S(=O)(=O)c1ccc(F)cc1Br`, the inhibition is -0.16% (inactive). `O=C(CSc1nnc(-c2ccccn2)n1-c1ccccc1)Nc1ccc2cn[nH]c2c1`: the inhibition was -1.24% (inactive).

With `COC(=O)C1CN(CCc2ccccc2)CCS(=O)(=O)N1Cc1ccc(F)cc1` (stereo not given), the inhibition was 2.78% (inactive).

For the molecule `COc1nc(Oc2ccc(=O)n(C)n2)nc(N(C)C)n1`, the inhibition was -0.4% (inactive). Turning to `NC1=CC(=O)C(=O)c2cccnc21`, the inhibition is 21.7% (active).

For `CC(C)(C)NC(=O)C(c1cccnc1)N(C(=O)c1cnco1)c1ccc(C(C)(C)C)cc1` (stereo not given), the inhibition is -2.85% (inactive). The figure for `COc1ccc2c(c1)c(=Cc1ccc(N(C)C)cc1)c1cc(-c3ccccc3)[n+](C)n12` is 57.8% (active); for `CCN(CC)C(=O)CC[C@@H]1CC[C@]2(CCCN(S(=O)(=O)C3CCCCC3)C2)O1` it is -0.55% (inactive); for `COc1ccc(N2CCN(C(=O)c3cccs3)CC2)cc1` it is -7.02% (inactive). On to `CCCCN1CCN(C(=O)c2ccc3c(c2)NC(=O)C(C)(C)O3)CC1`, for which the inhibition was 0.61% (inactive). For `Cc1cc(NC(=O)COC(=O)COc2ccc(Cl)cc2C)c([N+](=O)[O-])cc1C`, the inhibition was 23% (active).

`COc1ccc(C(C)C)cc1-c1ccc2nncn2c1`: the inhibition was 42.2% (active). As to `CC(C)(C)OC(=O)NCCc1ccccc1/C=C/S(=O)(=O)NCc1ccc(F)cc1`, the inhibition was 3.54% (inactive). As to `Cc1ccccc1NC(=O)Cn1c(=O)n(CC2CCCO2)c(=O)c2ccccc21` (stereo not given), the inhibition is -0.24% (inactive). Regarding `CO/N=C(\C(=O)N[C@@H]1C(=O)N2C(C(=O)O)=C(COC(C)=O)CS[C@H]12)c1csc(N)n1` (stereo in doubt), the inhibition is 9.54% (inactive) and 0.92% (inactive) and 27.5% (active). The figure for `CCCCCCN1CCS(=O)(=O)N(Cc2ccc(C(F)(F)F)cc2)C(C(=O)OC)C1` (stereo not given) is -2.34% (inactive); for `COC(=O)c1cc(S(=O)(=O)N2CCN(C(=O)C3CCCO3)CC2)cn1C` (stereo not given) it is -1.8% (inactive); for `Cc1sc2ncn(CC(=O)NCCN(C)C)c(=O)c2c1S(=O)(=O)N1CCC(C)CC1` it is -1.58% (inactive). On to `COc1cccc(NC(=O)c2cc(S(=O)(=O)N3CCc4ccccc43)cn2C)c1`, for which the inhibition is -1% (inactive).

What is called inhibition is the relative decrease from the control value, in per cent.
